First the molecules themselves.
B1: ENSMUSG00000004113.29|Cacna1b (ssRNA)
RNA: GGGAGUUCUACAGUCCGACGAUCGCUUCGAUAUCCGCAUGCUACACUCACCUUUGAAGAGGCAGUGGCCACCAACUCUGGCCGCUCCUCCAGGACUUCCUAUGUGUCCUCCCUCACUUCCCAAUCCCACCCUCUCCGCCGUGUACCCAAUGGCUAUCACUGCACUUUGGGACUCAGCACUGGCGUCCGGGCGCGGCACAGCUACCACCACCCCGAUCAGGACCACUGGUGCUAGCUGCACCACGACCACCCAUGUACCAGCUCCAUGGGUGAGGGUUCCAGUUGAUGAGUUUUAUCAUCCGCUCUCUUGCGGUCGCACUAGUGUGGAAUUCUCGGGUGUCAAGG
B2: ENSMUSG00000034801.222|Sos2 (ssRNA)
RNA: GGGAGUUCUACAGUCCGACGAUCGCUUCGAUAUCCGCAUGCUAUGUAAGUCUGGAACAAAAGUGUCUUAUGGCAUAAGAACCAACUGCCAUUGUCAAACCUAUUAACUGUCUUUAAUCUCGUGUUAACUGAAAUUUUUGAAAAGUUUUUCCAGAUUAGUAAUAUUUAAACAGAAAAUACUUUAAAAAGCUUUAUUAAAUUUUUUAAUCAGGAUAAAGCUUUGCCAUUUGGAUACUAUCAUUCAAAGUGAUCAAGGUAUGUAUGUUAUGCUGAUAGUGCAGUAGCAGCCAUUGUAAAGUAGCCACUCUUGCGGUCGCACUAGUGUGGAAUUCUCGGGUGUCAAGG
B3: ENSMUSG00000061578.107|Ksr2|134:138;220:225 (ssRNA)
RNA: GGGAGUUCUACAGUCCGACGAUCGCUUCGAUAUCCGCAUGCUAGGCCUCUCUGGGGACCAGUCCCUGGCCUUCACCCUUCUCCCAUUUUGUAAGAACACUGUUCUAACUCACCUCAUGCCCACGCUACCCUGGGCAACUGGAGAACACCAUAGCGUUUCAGCUGAUGUGACAUUUGCACACACCUUUACCAGUUCACCAUCAUUCAUGGCUUCCCCCAAAGUCCCGAGUCCUGAGAACCGGGGCUGUGGCAAGAGAGUUCUGCACACAUCUCUCUGUGGGGCUAGCAAUGCCGGGGUUAAGUUCUCUUGCGGUCGCACUAGUGUGGAAUUCUCGGGUGUCAAGG
B4: ENSMUSG00000031028.253|Tub (ssRNA)
RNA: GGGAGUUCUACAGUCCGACGAUCGCUUCGAUAUCCGCAUGCUAAGCUCUUGCCUGUGUGCCAUCUGUGAGAAGCUUCUUGGAGCUGAGACACCAGAGGGAAGCAAAGAGCAUUUAGACAUUGCUUUUUGCUUUGAAAUAGAUAUGUUUGGAAACGCUAAGUAGAAGUUUAAAAAGUAGAGUCAUGUAGAGUCAUGCUUUGAAUAUGUGGGUCAUGCUUUAGAUAUGAAGAGGCUAUGCAGGUAAGGAGGCUGGAUUGAUGUAAAUGGAAGUAGUACUUUAAGAAAGCUCUAGAUUUCCCAGGUCUCUUGCGGUCGCACUAGUGUGGAAUUCUCGGGUGUCAAGG
B5: ENSMUSG00000031028.56|Tub|187:199;217:221 (ssRNA)
RNA: GGGAGUUCUACAGUCCGACGAUCGCUUCGAUAUCCGCAUGCUACCAAGGUCAACACACAUGCCCAGUCCUGGGUCAGUCCCCUGCUGCAGUGGUGUUAUCACACCGGAAAGCCUCUUCACCUGGAGGUACAGAGGGAGAGGAAGCACAAGCCUGGCUGCUGUGGCUCAGCCAUCCACUCAGCCUACGAGUCAGAGACAGUGGGUGUCCCGGGAAGCAGGGGUACAGUGACACACACACAUACUACAGGGCACUCAAGCUCAUACUAGAAAAAGCUCUGGUGGUCAGCAGAAAGCACUCCCACUCUCUUGCGGUCGCACUAGUGUGGAAUUCUCGGGUGUCAAGG
B6: ENSMUSG00000043670.83|Diras1 (ssRNA)
RNA: GGGAGUUCUACAGUCCGACGAUCGCUUCGAUAUCCGCAUGCUAAUCCCAGUCAGGCCCAGAGAGGUUACCUUGCCUCUCCAUCUCUGUCCCUGUGUGCCCAGCCAUGCCCACUGUCCCUGUCCCUCACAUUCUAUCACUGUGACCUCUGGGGAGUGCCCAUUGACCUCAUCUUCCUUCACUAAUAUCUUAUUUCUUUCACCUGAUCCUGUCCUUUCCCCGUGACCUCUGACCUGUGGCCUUCCCUGGGUCCAGAACACCCCUGUCCUCUCCUGUCUGCACACCAGGGUGGAUGGGCCCGAGGGCUCUUGCGGUCGCACUAGUGUGGAAUUCUCGGGUGUCAAGG
B7: ENSMUSG00000028439.194|Fam219a (ssRNA)
RNA: GGGAGUUCUACAGUCCGACGAUCGCUUCGAUAUCCGCAUGCUAAGCCUAUCUGUCCAGGGAACCAGAUUGGUGUCCGAGAUGAGGAAAUGGCUGUGGCCUGGGAAAUCAGUGAGAGGCCGCUUGGGAAUGAGAAUGCAGUGGACUGAAAGCACAGCCUGGCCAUCUGGAACCUGGGUUCUGGUCCCAGCCUCGGCAUUCUCCCUGAGCUCCUAAGCAAUUCCCAGGCUUCUCUAGGGCUUCAGUUCUCACAACUGGAAAAUAAAGAGUAGCUGACAUCACCGACAGAGUCUUUUCAUACCAGACUCUUGCGGUCGCACUAGUGUGGAAUUCUCGGGUGUCAAGG
B8: ENSMUSG00000031028.89|Tub (ssRNA)
RNA: GGGAGUUCUACAGUCCGACGAUCGCUUCGAUAUCCGCAUGCUAGUACAGGGCACUCAAGCUGUAUGUAGAAAAAGCUCUGGUGGUCAGCAGAAAGCACUCCCACUUCAAAAGGGCCCAUUAGGCCCAAAGGGGGUUAGGAGUGGUAGGGAUAGGUGCGUGGCAGGUCCCUGCUAGGAUUGCAGGGGCCUGGCCAUGUGUAUUAGCUGGAGGCUUAGAAUGCUAGCUCAUUUGUUGCUACAGAUUUGCCCAGUGCUUGCACACGUAAGAACCCAGCUCUCAAGGCCAAAUAUCUGAGUGGAUGGCUCUUGCGGUCGCACUAGUGUGGAAUUCUCGGGUGUCAAGG
B9: ENSMUSG00000034801.36|Sos2 (ssRNA)
RNA: GGGAGUUCUACAGUCCGACGAUCGCUUCGAUAUCCGCAUGCUAGCAGAAUUCAAGCCCUCUCUUACCAAAGCUGCCACCAAAGACUUACAAACGGGAGCUUUCCCACCCGCCACUGUAUAGACUGCCUCUGCUGGAAAAUGCAGAAACUCCUCAAUGACCUUGGCCAUAUGUAGUCAUUGACACUGGAAUAGUAUUUGUAAAGGUUUUUAAUUUAUUCAAAAAGACAUAGUAUUUUAGUACUUUUUACAGAAAUGCUACUGAUUAAAUAAGCUCUUAAGAAUUAGUAAACUUGUUGGAUGGCACUCUUGCGGUCGCACUAGUGUGGAAUUCUCGGGUGUCAAGG
B10: ENSMUSG00000043670.328|Diras1 (ssRNA)
RNA: GGGAGUUCUACAGUCCGACGAUCGCUUCGAUAUCCGCAUGCUAUAGCCAGCCCAGGGCCCCCACAGCUGCCACCUGCUCCCAAGCCCCGGGAGUGGCUCCUGGCUGGACAGGGGGUCACAGCCCUUUCUCAGGGACACACCCUGAUAGCACAAUCUCUGGGCCACCCCAGGCUUCUCCUGGCUGGCCUUGCCCAUCCUGGGGAGAACCGGGCUGGGUGGCAGGGGAGGCCGGAGCCCACCCUGGCUGCUGGCCAACCUGCCCAGGCAUCUCUGGUGCUGGGGACCCCGCCAGGCCUCGCUUGCCUCUUGCGGUCGCACUAGUGUGGAAUUCUCGGGUGUCAAGG
B11: ENSMUSG00000043670.175|Diras1 (ssRNA)
RNA: GGGAGUUCUACAGUCCGACGAUCGCUUCGAUAUCCGCAUGCUAAGUCCCUGUGUGCGGUGAUAGGACUAGUGGCUGCUGCCCUAGGGCUCUGACAGAAUCUGAGCCUCUUUGCUGGUCAUGUGUACUCUGGAGACUGUCCCCCAUGUCUGCCCUGAGUUACGGAGCCCCUGUGGUAUCUGCGAGACUGUCCAGGAGACUUGAGUGGCUCCUGGGCCUGUGUCCCACCCAGAUGAGGGUGACUUAGAAUUCUGUGUUUAUGUGCCUGUGUGUGUGGAUGGGUGUGUGUCUGUCUUGGGAUGGGGCUCUUGCGGUCGCACUAGUGUGGAAUUCUCGGGUGUCAAGG
B12: ENSMUSG00000043670.176|Diras1 (ssRNA)
RNA: GGGAGUUCUACAGUCCGACGAUCGCUUCGAUAUCCGCAUGCUAUGUGUGCGGUGAUAGGACUAGUGGCUGCUGCCCUAGGGCUCUGACAGAAUCUGAGCCUCUUUGCUGGUCAUGUGUACUCUGGAGACUGUCCCCCAUGUCUGCCCUGAGUUACGGAGCCCCUGUGGUAUCUGCGAGACUGUCCAGGAGACUUGAGUGGCUCCUGGGCCUGUGUCCCACCCAGAUGAGGGUGACUUAGAAUUCUGUGUUUAUGUGCCUGUGUGUGUGGAUGGGUGUGUGUCUGUCUUGGGAUGGGGUGUUCUCUCUUGCGGUCGCACUAGUGUGGAAUUCUCGGGUGUCAAGG
B13: ENSMUSG00000043670.181|Diras1 (ssRNA)
RNA: GGGAGUUCUACAGUCCGACGAUCGCUUCGAUAUCCGCAUGCUACCCUAGGGCUCUGACAGAAUCUGAGCCUCUUUGCUGGUCAUGUGUACUCUGGAGACUGUCCCCCAUGUCUGCCCUGAGUUACGGAGCCCCUGUGGUAUCUGCGAGACUGUCCAGGAGACUUGAGUGGCUCCUGGGCCUGUGUCCCACCCAGAUGAGGGUGACUUAGAAUUCUGUGUUUAUGUGCCUGUGUGUGUGGAUGGGUGUGUGUCUGUCUUGGGAUGGGGUGUUCUUGCACCACUUUGUGUUCUUAGUGAGACCACCUCUUGCGGUCGCACUAGUGUGGAAUUCUCGGGUGUCAAGG
B14: ENSMUSG00000043670.177|Diras1 (ssRNA)
RNA: GGGAGUUCUACAGUCCGACGAUCGCUUCGAUAUCCGCAUGCUACGGUGAUAGGACUAGUGGCUGCUGCCCUAGGGCUCUGACAGAAUCUGAGCCUCUUUGCUGGUCAUGUGUACUCUGGAGACUGUCCCCCAUGUCUGCCCUGAGUUACGGAGCCCCUGUGGUAUCUGCGAGACUGUCCAGGAGACUUGAGUGGCUCCUGGGCCUGUGUCCCACCCAGAUGAGGGUGACUUAGAAUUCUGUGUUUAUGUGCCUGUGUGUGUGGAUGGGUGUGUGUCUGUCUUGGGAUGGGGUGUUCUUGCACCCUCUUGCGGUCGCACUAGUGUGGAAUUCUCGGGUGUCAAGG
B15: ENSMUSG00000043670.182|Diras1 (ssRNA)
RNA: GGGAGUUCUACAGUCCGACGAUCGCUUCGAUAUCCGCAUGCUAGGCUCUGACAGAAUCUGAGCCUCUUUGCUGGUCAUGUGUACUCUGGAGACUGUCCCCCAUGUCUGCCCUGAGUUACGGAGCCCCUGUGGUAUCUGCGAGACUGUCCAGGAGACUUGAGUGGCUCCUGGGCCUGUGUCCCACCCAGAUGAGGGUGACUUAGAAUUCUGUGUUUAUGUGCCUGUGUGUGUGGAUGGGUGUGUGUCUGUCUUGGGAUGGGGUGUUCUUGCACCACUUUGUGUUCUUAGUGAGACCACAGUGUACUCUUGCGGUCGCACUAGUGUGGAAUUCUCGGGUGUCAAGG
B16: ENSMUSG00000043670.180|Diras1 (ssRNA)
RNA: GGGAGUUCUACAGUCCGACGAUCGCUUCGAUAUCCGCAUGCUACUGCUGCCCUAGGGCUCUGACAGAAUCUGAGCCUCUUUGCUGGUCAUGUGUACUCUGGAGACUGUCCCCCAUGUCUGCCCUGAGUUACGGAGCCCCUGUGGUAUCUGCGAGACUGUCCAGGAGACUUGAGUGGCUCCUGGGCCUGUGUCCCACCCAGAUGAGGGUGACUUAGAAUUCUGUGUUUAUGUGCCUGUGUGUGUGGAUGGGUGUGUGUCUGUCUUGGGAUGGGGUGUUCUUGCACCACUUUGUGUUCUUAGUGACUCUUGCGGUCGCACUAGUGUGGAAUUCUCGGGUGUCAAGG

The full ranking holds about 9,900 sequences; the median of “r (bound/input frequency ratio)” is about 0.7, and the highest 2% start at about 6.5. The sample holds the highest values, similar sequences and a random draw of the others, so the mix is not that of the screen.

TDP-43, sequence (Q13148 whole entry): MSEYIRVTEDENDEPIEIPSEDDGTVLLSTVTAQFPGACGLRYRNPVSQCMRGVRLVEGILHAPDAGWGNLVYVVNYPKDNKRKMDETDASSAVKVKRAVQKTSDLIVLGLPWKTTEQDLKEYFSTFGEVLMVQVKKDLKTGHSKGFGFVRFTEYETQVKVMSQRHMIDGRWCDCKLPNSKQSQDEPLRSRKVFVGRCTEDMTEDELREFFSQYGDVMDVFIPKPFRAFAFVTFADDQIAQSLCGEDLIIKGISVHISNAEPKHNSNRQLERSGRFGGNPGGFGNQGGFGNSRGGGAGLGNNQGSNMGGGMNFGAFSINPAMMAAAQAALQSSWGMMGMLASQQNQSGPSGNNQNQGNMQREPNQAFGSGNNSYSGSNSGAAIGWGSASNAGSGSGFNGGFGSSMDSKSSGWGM

The target of the test is TDP-43 (Homo sapiens, UniProt Q13148 1-414). Description: RNA Bind-n-Seq with designed 260-mer pool; 25 mM Tris-HCl, 150 mM KCl, 3 mM MgCl2, BSA (printed 500 mg/mL), 20 units/mL SUPERase IN; pH not stated; 500 nM RNA pool, 1 h, 4 C; TDP-43 5, 50, 500 nM; high values mean tight binding. Conditions: protein: recombinant; tags: SBP (GST cleaved off with PreScission; pGEX-GST-SBP). Put shortly:
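An in vitro-transcribed pool of 260-nt 3′ UTR oligos (500 nM) was incubated for 1 h at 4 °C with recombinant SBP-tagged TDP-43 at 5, 50 or 500 nM held on streptavidin beads. The buffer contained 25 mM Tris-HCl, 150 mM KCl, 3 mM MgCl2, BSA and SUPERase IN. Biotin-eluted bound RNA was sequenced, and binding, R, is each oligo's normalized read abundance in the bound sample over that in input.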
Regarding B1, the binding signal is 0.399 R (bound/input frequency ratio).
In the case of B2, the binding signal was 0.0419 R (bound/input frequency ratio).
The value for B3 was 0.895 R (bound/input frequency ratio).
The figure for B4 is 2.03 R (bound/input frequency ratio).
On to B5, for which the binding signal was 1.06 R (bound/input frequency ratio).
The figure for B6 is 2.21 R (bound/input frequency ratio).
The figure for B7 is 0.186 R (bound/input frequency ratio); for B8 it is 4.96 R (bound/input frequency ratio).
The figure for B9 is 0.12 R (bound/input frequency ratio); for B10 it is 0.177 R (bound/input frequency ratio); for B11 it is 6.15 R (bound/input frequency ratio).
As to B12, the binding signal was 6.8 R (bound/input frequency ratio).
The value for B13 was 6.26 R (bound/input frequency ratio); that for B14 was 6.1 R (bound/input frequency ratio); that for B15 was 5.77 R (bound/input frequency ratio).
As to B16, the binding signal is 6.66 R (bound/input frequency ratio).

(Values after article PMC12864922, “TDP-43 directly inhibits mRNA accumulation in neurites through modulation of mRNA stability”.)
